Laboratory results: PubChem BioAssay AID602250 (The Scripps Research Institute Molecular Screening Center, 2012)
The whole screen tested about 360,000 compounds, of which about 2,200 (0.61%) were called active. This is one part of a sample in which actives are shown more often than they occur.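 Rule for the calls: active = inhibition above a per-plate cutoff, the plate's mean sample inhibition plus 3 SD (cut at about 24% in these data); inactive = the rest.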

Assay: calcium signal blockers in parental CHO-K1 cells – cell-based, Fluo-8 calcium fluorescence, full deck, 1536-well, counter-screen for M1 antagonist project, primary screen (AID 602250);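 note: 0% = DMSO plus EC80 ATP and 100% = DMSO alone without ATP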
Conditions: ATP-induced calcium, Fluo-8 fluorescence, at 3 µM, stronger effect = higher value

| SMILES | inhibition |
| --- | --- |
| CN1CCN(Cc2ccc(OC(F)(F)F)cc2)CC1 | -3.91% (inactive) |
| OC1/C(=C/c2ccc(C(F)(F)F)cc2)N2CCC1CC2 (stereo not given) | -10.6% (inactive) |
| CN(C)S(=O)(=O)c1cc(C(=O)N2CCC(C(=O)O)(c3ccccc3)CC2)ccc1Cl | -5.53% (inactive) |
| CN(C)CC1Oc2ccccc2OC1(O)c1ccccc1 (stereo not given) | -2.02% (inactive) |
| CCC(=O)OC(Cc1ccccc1)(c1ccccc1)C(C)CN(C)C (stereo not given) | 25.3% (active) |
